# Experimental data as given in PubChem BioAssay (NCI).
# Compounds without any hit were thinned out: in the full panel of roughly 83,000, 20% have a hit.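 Growth was measured after 48 h exposure to one concentration of compound in 96-well plates. Values under 10 count as active.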 A number with no mark means an inactive call. Activity calls are given as the source filed them.
# Tested on: MDA-MB-435 melanoma
# Test: NCI-60 one-dose screen, 48 h (100 = growth as untreated, 0 = no growth, -100 = all killed)
# Settings: 10 µM unless noted
# Procedure: Growth inhibition of the MDA-MB-435 human Melanoma tumor cell line is measured as a screen for anti-cancer activity. Cells are grown in 96 well plates and exposed to the test compound for 48 hours. Compounds are tested at a single concentration, which is 10^-5 M for most compounds. The reported endpoint is percent growth (GI% or GIPRCNT), where numbers from 0 - 100% represent growth inhibition, and numbers from -100% - 0 represent cell death. For example, a value of 40 represents 60% growth inhibition. A value of 0 means no net growth occurred over the course of the experiment. A value of -40 indicates 40% of cells at the beginning of the experiment died by the end of the experiment. A value of -100 means all cells are dead at the end of the experiment.
# NCI-60 Human Tumor Cell Lines Screen was performed using the standard one-dose NCI protocol, which is described in more detail at https://dtp.cancer.gov/discovery_development/nci-60/default.htm.
# Compounds with GIPRCNT values below 10 were considered active. Activity score was based on GIPRCNT using the following formula: […]
# Score is 0 for GIPRCNT values of 100 or above, 50 for GIPRCNT values of 0, and 100 for GIPRCNT values of -100.
row,Compound,growth
1,C/C1=C/C(=O)O[C@@H]2C[C@@H](CC[C@H](C)/C=C\C=C\CC1)O[C@@](OCCc1ccccc1)([C@@H]1CSC(=O)N1)C2,16.7%
2,CC12CCC3C(CC=C4CC(O)CCC43C)C1C/C(=C\N1CCOCC1)C2=O (stereo not given),107%
3,O=S(=O)(Cl)c1ccccc1 (tested in a mixture with another compound),115%
4,CC[C@@H](C)/C=C(C)/C=C/C(=O)c1c(O)c(-c2ccc(O)cc2)cn(O)c1=O,24.1%
5,CC[C@H](C)[C@H](NC(=O)Nc1ccccc1)C(=O)N(C)[C@H](C[C@@H](OC(C)=O)c1nc(C(=O)N[C@@H](Cc2ccccc2)C[C@H](C)C(=O)OC)cs1)C(C)C,-36.7% (active)
6,ClCCN(CCCl)c1nc(Cl)c(C2CC(c3ccccc3)=NN2c2ccccc2)s1 (stereo not given),103%
7,CC(=O)O[C@H]1CCC2(C)C(=CCC3C2CCC2(C)/C(=N/OC(=O)c4ccc(N(CCCl)CCCl)cc4)CCC32)C1 (stereo not given in full),47.1%
8,C1CNC2CCCC2C1 (stereo not given),105%
9,CC1(C)CC2(CC(C)(C)c3cc(O)c(O)cc32)c2cc(O)c(O)cc21,84.8%
10,O=CN1N=C(c2ccc3c(c2)OCO3)CC1c1sc(N(CCCl)CCCl)nc1Cl (stereo not given),97.6%
11,O=C(O)CNC(=O)c1ccccc1,100%
12,CC(C)[C@]12O[C@H]1[C@@H]1O[C@]13[C@]1(O[C@H]1C[C@H]1C4=C(CC[C@@]13C)C(=O)OC4)[C@@H]2OC(=O)OC(C)(C)C,-73.6% (active)
13,CC1(C)N=C(N)N=C(N)N1c1ccc(CCCCc2ccc(Cl)cc2S(=O)(=O)F)c(Cl)c1,19.6%
14,CC(=O)O[C@H]1C[C@H](O[C@H]2[C@@H](O)C[C@H](O[C@H]3[C@@H](O)C[C@H](O[C@H]4CC[C@@]5(C)C(CCC6C5C[C@@H](O)[C@]5(C)[C@@H](C7=CC(=O)OC7)CC[C@]65O)C4)O[C@@H]3C)O[C@@H]2C)O[C@H](C)[C@H]1O[C@@H]1O[C@H](CO)[C@@H](O)[C@H](O)[C@H]1O (stereo not given in full),-97.9% (active)
15,c1ccc([As]=[As]c2ccccc2)cc1 (stereo not given),-37.6% (active)
16,Cc1cc(NC(=O)NCCOc2ccc(N3C(N)=NC(N)=NC3(C)C)cc2Cl)ccc1S(=O)(=O)F,18.8%
17,Nc1nc(N)c(-c2ccc(Cl)c(Cl)c2)c(/C=C/c2ccc(S(=O)(=O)F)cc2)n1,87.5%
18,CCOC(=O)/C(C#N)=C/c1ccc(N(CCCl)CCCl)cc1,94.4%
19,C[C@]12CCc3sc(-c4ccc(Cl)cc4)nc3C1=CC[C@@H]1[C@@H]2CC[C@]2(C)C(=O)CC[C@@H]12,75.7%
20,COc1cc(CNCCc2ccc(Cl)cc2)cc(OC)c1O,-4.7% (active)

row,Compound,growth
1,C[C@]12CC[C@@H]3C4=C(CC[C@H]3[C@@H]1CC[C@@H]2O)CC(=O)CC4,103%
2,COc1ccc(/C=C(/C(=O)N2CCCC2)c2cc(OC)c(OC)c(OC)c2)cc1N,-39.8% (active)
3,O=C(CI)Nc1ccc(Br)cc1,52%
4,CCC(C)(C)O,92.3%
5,[O]=[Sn]([CH]1CCCCC1)[CH]1CCCCC1,-88.4% (active)
6,Cc1cc([N+](=O)[O-])c(Cl)cc1NS(=O)(=O)c1ccccc1,58.4%
7,NC(=O)SCC(=O)Nc1ccc([As](=O)(O)O)cc1,98.5%
8,CC[C@]12C=CCN3CC[C@@]4(c5ccc(OC)cc5N(C)[C@H]4[C@@](O)(C(=O)OC)[C@@H]1OC(=O)CCCN1CCN(CCCC(=O)O[C@@H]4[C@]5(CC)C=CCN6CC[C@@]7(c8ccc(OC)cc8N(C)[C@H]7[C@@]4(O)C(=O)OC)[C@@H]65)CC1)[C@@H]32,-89.3% (active)
9,N#C[Se]CCN1C(=O)C2C(C1=O)[C@H]1C=C[C@@H]2S1 (stereo not given in full),-39.2% (active)
10,CC1(C)N=C(N)N=C(N)N1c1ccc(CCCCc2ccc(S(=O)(=O)F)cc2)cc1,18.9%
11,COc1cc[c]([Hg][Cl])cc1,34.3%
12,NC(=O)C(Br)CBr (stereo not given),-73.3% (active)
13,O=C(/C=C/c1ccccc1)N[C@@H](CO)Cc1cnc[nH]1,113%
14,COc1cc2c(cc1OC)CN(C)C(C)C2 (stereo not given),101%
15,CC(/C=N/N=C(N)N)=N/N=C(N)N,100%
16,COc1cc(C2CC(=O)Nc3nc(N)[se]c32)cc(OC)c1OC (stereo not given),105%
17,CCN(CC)CCOc1c(C(C)C)cccc1C(C)C,114%
18,CNC(C)Cc1ccccc1 (stereo not given) (tested in a mixture with another compound),104%
19,CC(C)(C)N(Cc1ccccc1)N=O,102%
20,CC1(C)N=C(N)N=C(N)N1c1ccc(OCCCCNC(=O)Nc2cccc(S(=O)(=O)F)c2)c(Cl)c1,20.1%
